The other results are listed elsewhere or left out. The source made the active and inactive calls.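 Rule for the calls: active = compounds that showed inhibition of Dyrk1a and received a fitted potency; inactive = compounds that showed no inhibition.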

The target in this assay is Dual specificity tyrosine-phosphorylation-regulated kinase 1A (Homo sapiens) (UniProt Q13627). Put plainly: Kinase Inhibition Study on Inhibitors of Dyrk1a (Reaction Biology data). The conditions noted are these: Reaction Biology kinase assay, 10 uM ATP. From the text:
NIH Molecular Libraries Probe Production Centers Network [MLPCN] NIH Chemical Genomics Center [NCGC] MLPCN Grant: 1R03MH084827-01 Assay Submitter (PI): Tom Misteli NCGC Assay Overview: Alternative splicing of pre-mRNAs plays a major role in the regulation of eukaryotic gene expression. Alternative splicing is now thought to be one of the primary reasons for the complexity of higher organisms leading to an average of three protein isoforms per gene. Aberrant splicing can lead to a number of diseases and is known to play a role in rare genetic diseases such as progeria syndrome. Hutchinson-Gilford Progeria Syndrome (HGPS) is a pediatric premature aging disease caused by a spontaneous mutation in the lamin A/C (LMNA) gene due to a single point mutation in the lamin A gene effecting 1 in 4 million people. To identify both specific splicing modulators of the lamin A gene as well as general splicing modulators, a cell-based HTS assay was developed using a minigene reporter system (AIDs, 1459 & 1487). […] The Clk family is part of the CMGC group of protein kinases which includes Dyrks and are essential kinases found in all eukaryotes. […] This AID is to summarize the activity of these analogs in Dyrk1a.
All kinase reactions were performed using 10 uM ATP in the assay. 100% activity was taken from kinase reactions with DMSO alone (the vehicle used for compound stock solutions).
Consider `CC(Nc1ncnc2ccc(-c3ccc4c(c3)OCO4)cc12)c1ccco1` (centres undefined), for which the Potency was 5600 nM (active).

Regarding `CN(Cc1cncn1C)c1ncnc2ccc(-c3ccc4c(c3)OCO4)cc12`, the Potency is 2450 nM (active).

With `c1nc(N2CCOCC2)c2cc(-c3ccc4c(c3)OCO4)ccc2n1`, the Potency is 723 nM (active).

For `c1coc(CCNc2ncnc3ccc(-c4ccc5c(c4)OCO5)cc23)c1`, the Potency is 74 nM (active).

Source of the values: PubChem BioAssay AID504424 (National Center for Advancing Translational Sciences (NCATS), 2011).
